pAkt inh: inhibitors of Akt phosphorylation | Neuro2A IGF-stimulated pAkt S473 HTRF, 20 min; hits give low values | activity change, % for hits at 50 µM | hit rate 0.32% among 360,000; in the data active means activity change below about -80%; inconclusive means mostly about -51% to -80%; further: on the % scale 0 is the no-effect control and ±100 the full control effect
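Neuro2A cells (4,500/well, DMEM with 0.5% FBS) were treated with compound at a single 50 µM final concentration, stimulated with 6 nM IGF for 20 min at 37 °C, and lysed. Phospho-Akt Ser473 was read by HTRF as 665/615 ratio ×10^4.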
RXFP1 agonist: agonists of human relaxin receptor RXFP1 | Potency, µM (titrated, usually from 57.5 µM), without a hit: at the top dose activation, usual class: activators | HEK293T-RXFP1 cAMP TR-FRET, 30 min; response scale: percent of porcine relaxin response, buffer zero | hit rate 0.3% among 370,000 | AID 2676; active means well fitted activation curve with a large enough effect; inconclusive means small, poorly fitted or top-dose-only effect; further: potency means the concentration at half of the fitted maximal effect; on the % scale 0 is the no-effect control and ±100 the full control effect; nearly all actives have a fitted effect of over 60% in size
Target sequence (Q9HBX9 whole entry, looked up): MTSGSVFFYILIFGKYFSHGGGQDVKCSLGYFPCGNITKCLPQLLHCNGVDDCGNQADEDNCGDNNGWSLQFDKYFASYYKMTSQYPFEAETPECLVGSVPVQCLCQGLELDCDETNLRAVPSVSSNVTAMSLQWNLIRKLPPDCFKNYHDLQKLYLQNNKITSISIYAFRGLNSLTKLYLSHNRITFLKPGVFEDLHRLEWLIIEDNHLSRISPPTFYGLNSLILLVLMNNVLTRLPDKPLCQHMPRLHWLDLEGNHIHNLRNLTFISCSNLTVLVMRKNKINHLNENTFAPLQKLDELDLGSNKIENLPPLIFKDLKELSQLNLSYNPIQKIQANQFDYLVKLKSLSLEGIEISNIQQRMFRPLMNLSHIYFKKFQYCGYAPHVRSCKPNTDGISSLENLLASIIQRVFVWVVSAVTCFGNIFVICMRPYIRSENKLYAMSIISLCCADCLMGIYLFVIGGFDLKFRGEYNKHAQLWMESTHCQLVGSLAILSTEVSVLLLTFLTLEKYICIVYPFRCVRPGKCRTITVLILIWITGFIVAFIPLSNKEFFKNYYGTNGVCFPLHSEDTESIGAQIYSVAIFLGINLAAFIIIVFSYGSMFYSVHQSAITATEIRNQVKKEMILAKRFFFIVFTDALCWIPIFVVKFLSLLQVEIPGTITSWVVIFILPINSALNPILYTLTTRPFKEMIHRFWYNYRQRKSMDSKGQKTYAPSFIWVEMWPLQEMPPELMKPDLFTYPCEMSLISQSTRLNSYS
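cAMP rise read by TR-FRET after 30 min, 37C compound exposure (up to 58 uM) in RXFP1-transfected HEK293 cells with Ro 20174 present. EC50 from Hill-equation fits, with 29 nM porcine relaxin as 100% and buffer as basal.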
RXFP1 antag: blocks the human relaxin receptor RXFP1. activity change, negative = inhibition, % at 57.5 µM. hit rate 0.59% among 350,000. Q9HBX9. HEK293-RXFP1, relaxin-stimulated cAMP HTRF, 30 min; hits give low values;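 active means activity change of -60% or lower, but not beyond a set lower limit; inconclusive means change between -60% and -40%, or beyond the set limit; inactive means change above -40%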; further: on the % scale 0 is the no-effect control and ±100 the full control effect
gsp antagonist: gsp mutant antagonism. gsp-mutant cells, cAMP HTRF, 30 min. Potency, µM (highest dose often 76.9 µM), inactives show top-dose activity change, negative = inhibition, usual class: inhibitors. hit rate 0.4% among 340,000. AID 624288; calls by dose curve; cell line not stated here;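 further: intracellular cAMP measured with PDE inhibitor Ro 20-1724 present during compound exposure; potency means the concentration at half of the fitted maximal effect; on the % scale 0 is the no-effect control and ±100 the full control effect; nearly all actives have a fitted effect of over 65% in size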
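Cells, 2000/well, grown 16–24 h in DMEM 10% FBS with 0.5 mg/ml G418, then compounds plus […] (300 uM addition stock), 30 min at 37C. cAMP read by HTRF (cAMP-d2 and anti-cAMP antibody-K in lysis buffer) after 30 min RT.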
gsp agonist: gsp mutant agonism | gsp mutant cells, cAMP HTRF, 30 min | Potency, µM (doses to about 76.9 µM), inactives show at the highest dose activation (cAMP increase), usual class: activators | hit rate 0.13% among 340,000 | AID 624287; active means well fitted activation curve with a large enough effect; inconclusive means small, poorly fitted or top-dose-only effect, or another doubt; inactive means no such curve, though single readings can be large or run the other way; cell line not stated here;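 further: phosphodiesterase inhibitor Ro 20-1724 added with compounds to block cAMP breakdown; potency means the concentration at half of the fitted maximal effect; nearly all actives have a fitted effect of over 60% in size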
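Cells stably selected in G418 were plated at 2000/well, grown 16-24 hr, then given compounds in DMSO with the PDE inhibitor […] (300 uM solution added) for 30 min at 37C; cAMP was read by HTRF.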
Starred values were filed as active, the others as inactive; i = inactive; ? = inconclusive; / = no result given; [ ] = dose if it differs, or a comment. Sampled rows, rich in hits. Any-hit rate of the full collection: about 1.3%.

SMILES	pAkt inh	RXFP1 agonist	RXFP1 antag	gsp antagonist	gsp agonist
CCOc1cccc(CNCCO)c1OCc1ccc(Cl)cc1Cl	i	2%	-11	18%	2%
O=C1c2ccccc2C(=O)N1CCCCc1cn(C[C@H]2CC[C@@H]([C@@H]3CC[C@H](Cn4cc(CCCCN5C(=O)c6ccccc6C5=O)nn4)O3)O2)nn1	i	/	/	32µM*	/
Cc1ccc(C(C2=C(O)CC(C)(C)CC2=O)C2C(=O)CC(C)(C)CC2=O)s1 (stereo not given)	i	0%	?	-19%	19%
CCOC(=O)c1c(C)[nH]c(C)c1S(=O)(=O)NCC(=O)N1CCN(c2cccc(C)c2)C(C)C1 (stereo not given)	/	-1%	-4	/	/
CCn1c(N)c(C(=O)N2CCOCC2)sc1=S	-114%*	4%	-24	7%	?
CCN(CC)c1cc2c(cc1F)c(=O)c(S(=O)(=O)c1cccc(C)c1)cn2C	/	?	-8	/	/
O=C(CSc1nc(-c2ccccc2)cs1)NCCN1C(=O)CSC1=O	i	0%	-23	-7%	-26%[15.4 µM]
COc1ccccc1C(=O)N(Cc1ccco1)Cc1ccccc1F	/	-3%	3	/	/
O=C(/C=C/c1ccc(Cl)cc1Cl)NCCSc1ccccc1	i	0%	-18	45µM*	?
COc1cccc(-c2nc(C(=O)NCC3CCCO3)cc3c2[nH]c2ccccc23)c1 (stereo not given)	i	0%	/	13µM*	/
CC1=NOC(=O)/C1=C\c1ccc(-c2ccc(Br)cc2)o1	i	19%	-25	-4%	4µM*
O=C(NCCc1csc(-c2cccc(F)c2)n1)c1cccs1	/	0%	1	/	/
CCn1c(CSc2nc3ccccc3s2)nnc1SCC(N)=O	i	1%	5	8%	12%
CCN1CCN(Cc2c3ccccc3cc3ccccc23)CC1	i	-1%	-60*	-1%	-4%[15.4 µM]
O=C(CN1C(=O)CC(c2ccco2)Sc2ccccc21)NC1CCCCC1 (stereo not given)	i	-1%	/	50µM*	8%
COc1cc2c(cc1OC)C(=O)CC2	/	/	6	/	/
O=C(c1cccs1)N1N=C(c2ccccc2)CC1c1ccc(O)cc1 (stereo not given)	i	-1%	?	28µM*	23%
Brc1ccc(-c2nn3c(-c4ccco4)nnc3s2)o1	i	13µM*	-23	4%	?
O=C(Nc1sc2c(c1C(=O)O)CCCCC2)c1ccccc1	i	1%	-22	-27%	?
O=C(C1CCCCC1)N(Cc1cccnc1)c1nc2c(F)cccc2s1	/	1%	-72*	/	/
COc1ccc(CC(=O)NNS(=O)(=O)c2ccc([N+](=O)[O-])cc2)cc1OC	i	-1%	-84*	7%	1%
Cc1[nH]c2ccccc2c1C(=O)CN1CCCCC1CCO (stereo not given)	-109%*	2%	-5	-6%[15.4 µM]	25%
N/C(=N\OC(=O)COc1ccc2ccccc2c1Br)c1cccnc1	/	16µM*	/	/	/
O=[n+]1c2c(n([O-])c3cc(F)c(N4CCCC4)cc31)CCC2	i	/	-3	40µM*	21%
CC(C)NC(=O)NS(=O)(=O)c1cnccc1NC1CC2CCC1C2 (stereo not given)	-107%*	1%	-5	3%	-31%
SMILES	pAkt inh	RXFP1 agonist	RXFP1 antag	gsp antagonist	gsp agonist
CC(C)=CC(=O)OCc1csc(CC(=O)Nc2ccccc2C)n1	i	0%	-4	-6%	8%
Cc1cccc(Cn2cccc2CNS(=O)(=O)c2ccc(C)c(C)c2)c1	/	0%	/	/	/
COc1cccc(COC(=O)c2ccc(-c3nnn(Cc4cccc(OC)c4)n3)cc2)c1	/	0%	-10	/	/
Cc1cccc(C)c1NC(=O)c1nc(S(=O)(=O)Cc2ccccc2)ncc1Cl	i	-2%	-70*	2%	-18%[15.4 µM]
O=C(Cn1cc(SCc2ccccc2F)c2ccccc21)N1CCCCCC1	/	0%	-38	/	/
NC(=O)c1ccccc1NC(=O)c1ccccc1Cl	i	3%	5	7%	?
O=C(O)CC/C(=C/c1cccc(NC(=O)c2ccccc2Cl)c1)c1nc2ccccc2s1	i	/	8	?	11%
COc1ccc2[nH]c(=O)c(CN(CC3CCCO3)C(=O)Nc3ccc(F)cc3)cc2c1 (stereo not given)	i	-1%	/	32µM*	11%
COc1ccccc1/C=C/c1nc(C#N)c(NCc2ccccc2)o1	/	25%	-12	/	/
O=C(NC(=S)NNC(=O)c1cc2ccccc2cc1O)c1ccco1	i	-1%	-70*	-12%	0%[15.4 µM]
COc1ccc(-n2c(C)cc(C(=O)COC(=O)c3ccc(O)cc3O)c2C)cc1	i	-1%	-33	32µM*	4%
O=C(COC(=O)CNC(=O)c1ccc(Cl)cc1Cl)NC1CCCCCCC1	i	0%	-61*	8%	-4%[15.4 µM]
CCOC(=O)C1=C(C)NC2=C(C(=O)C(C(=O)OCC)C(c3ccc(OC)cc3)C2)C1c1ccccn1 (stereo not given)	-108%*	3%	-14	-11%[15.4 µM]	11%
Cc1cc(C)cc(N(CC(=O)Nc2ccc(-c3nc4ccc(C)cc4s3)cc2)S(C)(=O)=O)c1	i	5%	-11	-16%	-1%
CNC(=O)[C@H]1O[C@@H](n2cnc3c(NCc4cccc(I)c4)ncnc32)[C@H](O)[C@@H]1O	i	16µM*	/	-1%	/
COc1ccc(-n2nnnc2SCC(=O)NC2CCCC2)cc1OC	i	1%	0	4%	-15%
Cc1n[nH]c(C)c1N1C(=O)c2cccc3c(N4CCCCCC4)ccc(c23)C1=O	i	4%	-65*	?	15%
C[C@H]1C[C@H]2[C@@H]3CCC4=CC(=O)C=C[C@]4(C)[C@@]3(Cl)[C@@H](O)C[C@]2(C)[C@@]1(O)C(=O)CO	i	2%	-70*	-8%	/
Cc1cc(NCc2ccccc2)nc(N2CCOCC2)n1	-113%*	0%	0	5%	-16%
COc1ccccc1/C=C1\SC(=S)N(NS(=O)(=O)c2ccc(C)cc2)C1=O	i	4%	-1	?	?
O=C(NCc1cccc(Cl)c1)c1cc2ccc3cccnc3c2[nH]1	/	0%	-27	/	/
CC(C)(C)c1nc(SCC(=O)N2CCCC2)c2ccccc2n1	i	-1%	-11	/	2%[15.4 µM]
Cc1cccc(NCCNc2cccc(C)c2)c1	-104%*	3%	-17	-3%	-23%

High-throughput results: PubChem BioAssay, National Center for Advancing Translational Sciences (NCATS)
